Experiments:
Test in all cases: log2 ratio of Biotin-Ahx-Ub-VS probe labelling (fragment/DMSO); higher = less target engagement (more negative = stronger competition), active = hit call of the paper (q ≤ 0.05, log2 ratio ≤ -1)
Details in all cases: compound concentration: 200 uM; treatment time: 3 h
USP34 = USP34 (UniProt Q70CQ2)
In short: (§1)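 The table lists average log2 ratios of fragment over vehicle, from an unpaired t-test on global-median-normalised Spectronaut label-free quantities. Proteins with ≥2 unique peptides were used. Samples were HEK293T lysate (495 µg) treated in triplicate with fragment at 200 µM or vehicle for 3 h, then with Biotin-Ahx-Ub-VS (0.5 µM final) for 1 h, with labelled DUBs NeutrAvidin-enriched and run by diaPASEF LC-MS/MS.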

USP36 = biological target: T1, USP36 (UniProt Q9P275)
T1 sequence (whole entry): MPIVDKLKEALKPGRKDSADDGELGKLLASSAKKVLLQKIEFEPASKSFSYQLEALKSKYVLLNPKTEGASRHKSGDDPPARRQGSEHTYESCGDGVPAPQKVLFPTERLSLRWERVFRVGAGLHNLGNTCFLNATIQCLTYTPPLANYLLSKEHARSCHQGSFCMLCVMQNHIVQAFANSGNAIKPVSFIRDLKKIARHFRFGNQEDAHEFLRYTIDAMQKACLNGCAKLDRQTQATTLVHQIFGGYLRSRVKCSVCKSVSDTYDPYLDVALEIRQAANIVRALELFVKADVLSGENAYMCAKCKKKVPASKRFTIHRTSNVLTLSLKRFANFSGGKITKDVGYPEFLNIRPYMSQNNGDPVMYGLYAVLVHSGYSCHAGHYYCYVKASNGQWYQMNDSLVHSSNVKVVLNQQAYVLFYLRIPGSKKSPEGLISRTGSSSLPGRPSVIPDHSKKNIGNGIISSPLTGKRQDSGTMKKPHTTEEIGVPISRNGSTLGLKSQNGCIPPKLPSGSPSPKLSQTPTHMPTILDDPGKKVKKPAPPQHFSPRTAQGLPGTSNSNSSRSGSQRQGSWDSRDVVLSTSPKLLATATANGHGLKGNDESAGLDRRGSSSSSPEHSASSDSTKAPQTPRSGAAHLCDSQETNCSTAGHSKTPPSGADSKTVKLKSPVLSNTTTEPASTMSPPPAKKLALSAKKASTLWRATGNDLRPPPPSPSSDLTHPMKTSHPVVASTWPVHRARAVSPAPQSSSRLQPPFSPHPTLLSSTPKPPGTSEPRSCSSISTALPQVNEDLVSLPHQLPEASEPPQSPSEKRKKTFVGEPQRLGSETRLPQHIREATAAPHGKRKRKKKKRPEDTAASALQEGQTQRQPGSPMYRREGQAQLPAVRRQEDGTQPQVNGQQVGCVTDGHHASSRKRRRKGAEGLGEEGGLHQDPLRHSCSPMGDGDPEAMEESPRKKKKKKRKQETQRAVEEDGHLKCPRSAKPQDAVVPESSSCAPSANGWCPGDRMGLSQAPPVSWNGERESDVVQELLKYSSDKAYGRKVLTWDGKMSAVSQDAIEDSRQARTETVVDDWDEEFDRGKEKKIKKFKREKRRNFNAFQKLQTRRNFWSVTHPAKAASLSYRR
In short: as §1

USP38 = biological target: T2, USP38 (UniProt Q8NB14)
T2 sequence (whole entry): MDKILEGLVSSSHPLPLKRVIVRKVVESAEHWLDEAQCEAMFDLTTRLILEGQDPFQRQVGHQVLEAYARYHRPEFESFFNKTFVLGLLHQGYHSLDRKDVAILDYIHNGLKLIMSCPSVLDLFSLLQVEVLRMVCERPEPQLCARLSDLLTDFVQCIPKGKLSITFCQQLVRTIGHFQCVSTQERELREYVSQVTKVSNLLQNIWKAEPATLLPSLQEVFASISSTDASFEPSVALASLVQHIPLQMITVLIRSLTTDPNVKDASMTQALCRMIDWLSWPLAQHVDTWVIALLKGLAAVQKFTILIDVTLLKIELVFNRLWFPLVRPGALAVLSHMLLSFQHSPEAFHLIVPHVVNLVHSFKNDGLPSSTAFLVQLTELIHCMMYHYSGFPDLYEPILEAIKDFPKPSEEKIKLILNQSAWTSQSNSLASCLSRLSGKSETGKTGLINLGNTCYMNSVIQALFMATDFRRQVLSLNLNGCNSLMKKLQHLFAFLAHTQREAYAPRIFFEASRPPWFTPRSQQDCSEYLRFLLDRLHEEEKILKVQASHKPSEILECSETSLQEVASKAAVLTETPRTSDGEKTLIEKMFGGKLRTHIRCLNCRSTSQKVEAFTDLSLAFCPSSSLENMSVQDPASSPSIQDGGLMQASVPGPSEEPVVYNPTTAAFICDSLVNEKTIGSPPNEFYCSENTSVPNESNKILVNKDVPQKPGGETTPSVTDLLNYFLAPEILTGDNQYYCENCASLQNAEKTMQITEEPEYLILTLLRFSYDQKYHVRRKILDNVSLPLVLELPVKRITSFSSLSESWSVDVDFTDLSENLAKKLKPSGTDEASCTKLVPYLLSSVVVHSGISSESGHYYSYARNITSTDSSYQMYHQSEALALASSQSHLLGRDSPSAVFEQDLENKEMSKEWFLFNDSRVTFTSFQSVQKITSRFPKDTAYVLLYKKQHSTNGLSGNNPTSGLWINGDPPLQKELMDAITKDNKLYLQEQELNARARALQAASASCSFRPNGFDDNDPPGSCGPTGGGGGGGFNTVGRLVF
In short: as §1

USP39 = biological target: T3, USP39 (UniProt Q53GS9)
T3 sequence (whole entry): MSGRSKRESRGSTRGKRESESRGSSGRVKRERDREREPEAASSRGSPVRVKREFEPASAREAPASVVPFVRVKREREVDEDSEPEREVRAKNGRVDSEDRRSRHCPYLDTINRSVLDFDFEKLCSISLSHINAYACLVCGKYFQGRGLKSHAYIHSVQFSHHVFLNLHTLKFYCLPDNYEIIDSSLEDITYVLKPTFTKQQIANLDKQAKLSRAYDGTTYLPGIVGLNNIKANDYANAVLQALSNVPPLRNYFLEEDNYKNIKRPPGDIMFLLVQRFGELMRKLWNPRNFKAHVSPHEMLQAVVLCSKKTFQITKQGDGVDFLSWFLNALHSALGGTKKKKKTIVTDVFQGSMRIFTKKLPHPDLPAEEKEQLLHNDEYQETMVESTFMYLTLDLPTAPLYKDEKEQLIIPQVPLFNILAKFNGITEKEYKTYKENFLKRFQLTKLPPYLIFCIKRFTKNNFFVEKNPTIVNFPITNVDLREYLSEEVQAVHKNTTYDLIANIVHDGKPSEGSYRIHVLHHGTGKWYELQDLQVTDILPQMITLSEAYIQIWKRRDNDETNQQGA
In short: as §1

USP4 = biological target: T4, USP4 (UniProt Q13107)
T4 sequence (whole entry): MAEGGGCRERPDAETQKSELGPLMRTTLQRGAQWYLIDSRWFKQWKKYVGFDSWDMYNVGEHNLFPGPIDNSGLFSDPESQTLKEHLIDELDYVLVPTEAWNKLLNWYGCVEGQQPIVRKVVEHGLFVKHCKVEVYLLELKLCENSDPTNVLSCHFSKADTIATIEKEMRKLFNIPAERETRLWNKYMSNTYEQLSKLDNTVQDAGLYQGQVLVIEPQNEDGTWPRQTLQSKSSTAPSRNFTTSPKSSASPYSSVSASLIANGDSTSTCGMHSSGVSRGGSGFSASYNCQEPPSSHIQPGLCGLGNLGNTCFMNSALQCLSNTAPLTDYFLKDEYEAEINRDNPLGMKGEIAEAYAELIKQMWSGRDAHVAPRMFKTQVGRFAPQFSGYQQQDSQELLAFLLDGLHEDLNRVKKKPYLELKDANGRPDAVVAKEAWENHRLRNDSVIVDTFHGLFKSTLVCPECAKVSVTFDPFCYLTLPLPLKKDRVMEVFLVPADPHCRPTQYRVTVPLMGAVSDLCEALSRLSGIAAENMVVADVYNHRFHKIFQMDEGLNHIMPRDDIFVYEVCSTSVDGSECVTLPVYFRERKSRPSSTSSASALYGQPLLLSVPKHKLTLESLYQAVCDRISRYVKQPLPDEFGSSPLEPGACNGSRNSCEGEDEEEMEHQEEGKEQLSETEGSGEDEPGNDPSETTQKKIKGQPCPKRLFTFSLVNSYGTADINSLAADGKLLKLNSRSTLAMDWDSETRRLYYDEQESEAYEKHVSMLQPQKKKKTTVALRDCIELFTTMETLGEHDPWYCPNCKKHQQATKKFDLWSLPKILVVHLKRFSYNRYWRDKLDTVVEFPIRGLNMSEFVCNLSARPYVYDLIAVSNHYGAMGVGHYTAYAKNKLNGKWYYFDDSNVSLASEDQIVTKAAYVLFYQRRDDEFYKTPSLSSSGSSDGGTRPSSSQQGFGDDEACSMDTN
In short: as §1

Measured: log2 ratio of Biotin-Ahx-Ub-VS probe labelling

USP34, sequence (Q70CQ2 whole entry, the tested form may be a part): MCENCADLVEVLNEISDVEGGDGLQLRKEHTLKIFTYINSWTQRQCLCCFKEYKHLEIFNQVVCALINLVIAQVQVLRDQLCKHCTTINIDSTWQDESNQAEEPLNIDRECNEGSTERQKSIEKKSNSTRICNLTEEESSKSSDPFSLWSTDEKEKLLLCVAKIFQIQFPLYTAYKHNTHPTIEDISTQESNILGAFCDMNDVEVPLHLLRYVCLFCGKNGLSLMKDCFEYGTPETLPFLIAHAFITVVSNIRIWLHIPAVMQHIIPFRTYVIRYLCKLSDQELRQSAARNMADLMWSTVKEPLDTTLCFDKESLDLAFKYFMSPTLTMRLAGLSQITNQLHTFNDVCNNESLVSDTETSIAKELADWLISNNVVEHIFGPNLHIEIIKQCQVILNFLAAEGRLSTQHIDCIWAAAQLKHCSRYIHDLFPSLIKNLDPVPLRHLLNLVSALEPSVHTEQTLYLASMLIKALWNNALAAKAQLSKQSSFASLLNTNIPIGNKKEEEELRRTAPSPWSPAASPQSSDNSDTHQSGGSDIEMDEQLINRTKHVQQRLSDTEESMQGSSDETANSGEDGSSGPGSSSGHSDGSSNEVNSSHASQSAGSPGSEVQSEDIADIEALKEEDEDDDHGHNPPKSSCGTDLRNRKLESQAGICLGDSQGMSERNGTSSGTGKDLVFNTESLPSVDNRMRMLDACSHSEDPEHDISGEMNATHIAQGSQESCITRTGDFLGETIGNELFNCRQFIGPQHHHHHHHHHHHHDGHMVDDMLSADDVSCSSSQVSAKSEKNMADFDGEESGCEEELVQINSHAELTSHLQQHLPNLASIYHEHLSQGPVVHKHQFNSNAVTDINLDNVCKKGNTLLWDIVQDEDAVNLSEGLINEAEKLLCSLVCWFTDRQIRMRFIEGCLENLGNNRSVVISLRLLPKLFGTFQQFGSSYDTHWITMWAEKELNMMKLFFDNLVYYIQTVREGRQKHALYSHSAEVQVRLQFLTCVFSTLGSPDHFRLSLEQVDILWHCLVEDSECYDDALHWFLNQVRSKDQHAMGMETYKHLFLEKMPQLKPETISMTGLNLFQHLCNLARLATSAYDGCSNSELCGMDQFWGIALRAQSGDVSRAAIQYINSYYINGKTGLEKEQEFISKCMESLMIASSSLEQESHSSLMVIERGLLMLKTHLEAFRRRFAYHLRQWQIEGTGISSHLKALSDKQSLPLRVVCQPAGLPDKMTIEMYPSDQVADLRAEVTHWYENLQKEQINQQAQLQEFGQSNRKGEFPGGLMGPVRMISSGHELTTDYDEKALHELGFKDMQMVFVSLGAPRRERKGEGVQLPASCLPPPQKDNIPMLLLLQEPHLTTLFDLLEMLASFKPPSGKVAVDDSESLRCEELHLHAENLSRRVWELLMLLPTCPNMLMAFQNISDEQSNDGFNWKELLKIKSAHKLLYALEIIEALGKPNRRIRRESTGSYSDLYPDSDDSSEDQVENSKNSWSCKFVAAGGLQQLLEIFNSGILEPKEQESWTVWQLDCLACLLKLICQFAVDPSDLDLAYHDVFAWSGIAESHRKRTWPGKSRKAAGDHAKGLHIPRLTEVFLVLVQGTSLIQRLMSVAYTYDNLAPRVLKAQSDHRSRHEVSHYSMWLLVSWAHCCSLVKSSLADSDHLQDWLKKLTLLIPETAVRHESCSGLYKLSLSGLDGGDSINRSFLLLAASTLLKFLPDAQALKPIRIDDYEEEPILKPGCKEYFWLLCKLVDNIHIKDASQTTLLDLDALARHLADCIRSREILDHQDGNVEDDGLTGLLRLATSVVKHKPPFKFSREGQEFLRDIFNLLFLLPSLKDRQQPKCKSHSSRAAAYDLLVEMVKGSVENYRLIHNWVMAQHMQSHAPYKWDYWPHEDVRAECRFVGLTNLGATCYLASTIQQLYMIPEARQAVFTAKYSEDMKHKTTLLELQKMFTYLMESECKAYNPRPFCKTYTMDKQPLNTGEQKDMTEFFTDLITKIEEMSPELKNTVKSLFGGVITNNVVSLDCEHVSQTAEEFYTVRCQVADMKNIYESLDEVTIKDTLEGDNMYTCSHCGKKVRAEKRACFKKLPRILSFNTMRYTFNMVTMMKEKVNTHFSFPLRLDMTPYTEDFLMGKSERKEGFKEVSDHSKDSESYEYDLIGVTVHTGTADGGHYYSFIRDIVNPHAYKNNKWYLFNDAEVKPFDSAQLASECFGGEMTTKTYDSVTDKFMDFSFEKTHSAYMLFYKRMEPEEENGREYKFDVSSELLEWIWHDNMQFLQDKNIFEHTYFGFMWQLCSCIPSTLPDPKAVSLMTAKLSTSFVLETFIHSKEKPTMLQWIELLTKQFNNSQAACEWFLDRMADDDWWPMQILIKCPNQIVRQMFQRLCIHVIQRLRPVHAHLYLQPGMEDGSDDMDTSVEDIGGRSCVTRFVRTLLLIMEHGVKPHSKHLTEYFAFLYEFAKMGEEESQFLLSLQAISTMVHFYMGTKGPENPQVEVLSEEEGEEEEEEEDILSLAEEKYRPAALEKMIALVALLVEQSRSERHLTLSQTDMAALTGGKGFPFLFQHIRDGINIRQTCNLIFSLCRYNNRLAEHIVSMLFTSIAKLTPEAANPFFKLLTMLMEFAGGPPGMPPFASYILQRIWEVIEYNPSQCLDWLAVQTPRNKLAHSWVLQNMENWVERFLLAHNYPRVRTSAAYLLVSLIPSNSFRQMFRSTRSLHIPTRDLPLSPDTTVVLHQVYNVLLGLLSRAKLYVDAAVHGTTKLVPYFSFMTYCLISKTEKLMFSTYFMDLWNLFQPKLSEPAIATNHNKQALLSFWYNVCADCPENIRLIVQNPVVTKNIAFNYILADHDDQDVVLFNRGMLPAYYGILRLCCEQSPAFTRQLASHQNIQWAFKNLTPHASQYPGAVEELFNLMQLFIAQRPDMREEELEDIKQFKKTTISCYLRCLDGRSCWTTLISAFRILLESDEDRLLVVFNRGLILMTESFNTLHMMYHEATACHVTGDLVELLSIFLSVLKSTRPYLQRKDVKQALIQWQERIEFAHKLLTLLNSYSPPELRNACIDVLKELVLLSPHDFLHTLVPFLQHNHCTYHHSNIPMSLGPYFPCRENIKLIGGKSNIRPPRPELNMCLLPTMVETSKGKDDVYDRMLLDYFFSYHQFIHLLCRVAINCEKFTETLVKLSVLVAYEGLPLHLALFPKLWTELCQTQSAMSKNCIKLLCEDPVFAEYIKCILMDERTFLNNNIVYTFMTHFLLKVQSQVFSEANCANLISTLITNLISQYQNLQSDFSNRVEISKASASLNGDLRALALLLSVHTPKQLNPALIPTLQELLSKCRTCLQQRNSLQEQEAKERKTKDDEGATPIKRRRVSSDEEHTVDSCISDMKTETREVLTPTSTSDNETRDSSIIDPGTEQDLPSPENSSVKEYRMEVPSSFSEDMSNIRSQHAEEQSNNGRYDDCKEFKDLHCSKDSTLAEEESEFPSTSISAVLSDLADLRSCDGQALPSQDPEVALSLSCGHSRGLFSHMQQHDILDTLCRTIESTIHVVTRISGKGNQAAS

O=C(CCl)NCCc1ccc(F)cc1
inactive: USP34 -0.0755 | USP36 0.207 | USP38 0.0565 | USP39 0.108 | USP4 -0.11
